Results from PubChem BioAssay (EPA / NIEHS).
Records with an inconclusive call do not appear. The source made the active and inactive calls. The calls were made as follows, unless noted: active = hit-call score of the fitted dose curve at least 0.9, where 1 is the maximum; inactive = score below 0.9.

Columns and labels:
[1] = CCTE_Shafer_MEA_acute_cross_correlation_area: CCTE's Neural Acute Assay for Area of Cross Correlation, Shafer Lab (AID 2284024);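 also: area under pooled inter-electrode spike cross-correlation near zero lag as percent change from own baseline; curves fitted for loss of cross-correlation area so actives lower synchrony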;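 as to outcome: rat primary cortical neuron networks on 48-well MEA at DIV 13 or 15 with 40 min exposure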
How it was run: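 Percent change in well-wide cross-correlation area (window around zero lag) between 40 min baseline and 40 min post-compound recordings, 37 C; rat cortical cultures on MEA at DIV 13 or 15, dosed 0.03-40 uM, wells needing >/= 10 active electrodes.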

[2] = CCTE_Shafer_MEA_acute_cross_correlation_HWHM: CCTE's Neural Acute Assay for Cross Correlation at Half Width at Half Maximum, Shafer Lab (AID 2284026);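 also: percent change per well from pre-dose baseline in spike cross-correlogram half width; hits are a decrease in cross-correlogram half width relative to DMSO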;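 as to outcome: spontaneous network firing of rat primary cortical neurons on multiwell microelectrode arrays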
How it was run: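 Per-well percent change in cross-correlogram half width at half maximum, derived from 40-min recordings before and after compound (0.03-40 uM) at 37 C. Cultures were rat cortical neurons, DIV 13 or 15, with adaptive spike detection at 8x rms.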

[3] = CCTE_Shafer_MEA_acute_synchrony_index: CCTE's Neural Acute Assay for Synchrony, Shafer Lab (AID 2284027);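 also: network synchrony index of spontaneous spiking in primary rat cortical neurons on MEAs; fitted for loss of signal so actives lower synchrony relative to DMSO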
How it was run: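 Rat cortical cultures, DIV 13/15; spikes detected at 8x rms noise, 300-5000 Hz band-pass. Compound 0.03-40 uM, ≥3 wells; 40-min pre- and post-exposure recordings, 37 C. Readout: % change in synchrony index; loss-of-signal fit vs DMSO.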

[4] = molecular target: Estrogen receptor (Homo sapiens) (UniProt P03372); test: CCTE_Deisenroth_AIME_384WELL_LUC_Active: CCTE's 384-well Estrogen Receptor Transactivation Assay with AIME metabolic competence (ERTA luciferase; metabolism positive), Deisenroth Lab (AID 2284030; active = hit-call score of the fitted dose curve at least 0.9, where 1 is the maximum)
Chain of Estrogen receptor (Homo sapiens) (P03372 whole entry, looked up): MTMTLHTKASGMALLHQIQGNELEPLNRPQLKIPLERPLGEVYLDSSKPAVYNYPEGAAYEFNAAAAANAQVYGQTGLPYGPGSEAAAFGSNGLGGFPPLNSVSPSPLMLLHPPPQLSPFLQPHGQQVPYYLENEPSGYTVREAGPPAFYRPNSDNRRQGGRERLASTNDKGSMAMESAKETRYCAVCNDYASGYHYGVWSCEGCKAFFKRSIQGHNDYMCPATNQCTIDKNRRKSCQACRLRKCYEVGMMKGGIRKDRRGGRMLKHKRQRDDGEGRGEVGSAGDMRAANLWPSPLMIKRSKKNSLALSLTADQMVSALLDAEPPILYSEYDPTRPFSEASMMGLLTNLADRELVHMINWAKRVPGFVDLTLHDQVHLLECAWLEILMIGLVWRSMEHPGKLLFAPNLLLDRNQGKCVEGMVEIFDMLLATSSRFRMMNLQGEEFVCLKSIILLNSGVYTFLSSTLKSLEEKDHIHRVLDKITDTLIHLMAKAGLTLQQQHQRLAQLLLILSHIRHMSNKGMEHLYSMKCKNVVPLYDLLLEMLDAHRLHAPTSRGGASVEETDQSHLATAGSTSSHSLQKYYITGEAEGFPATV
How it was run: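 VM7Luc4E2 breast cells were given, for 24 hours, medium pre-incubated for 2 hours with parent chemical (0.002-200 uM, 10 concentrations) and alginate-encapsulated phenobarbital/beta-naphthoflavone-induced rat hepatic S9. Luciferase gain of signal was fitted against 17beta-estradiol; n=4 or more.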

[5] = CCTE_Deisenroth_AIME_384WELL_CTox_Active: Cytotoxicity Assessment (CTOX) in CCTE's 384-well Estrogen Receptor Transactivation Assay with AIME metabolic competence (metabolism positive), Deisenroth Lab (AID 2284037; active = hit-call score of the fitted dose curve at least 0.9, where 1 is the maximum;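 also: chemicals first conditioned 2 h by alginate-bound induced rat liver S9 before cells; activity means signal loss indicating cell death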)
How it was run: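 Cytotoxicity in VM7Luc4E2 breast cells, 24 hour, measured as protease-substrate fluorescence loss, after 2-hour metabolic conditioning with induced rat hepatic S9 in alginate microspheres. Concentrations 0.002 - 200 uM, 10 points, bidirectional fitting.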

[6] = molecular target: Estrogen receptor (Homo sapiens) (UniProt P03372); test: CCTE_Deisenroth_AIME_384WELL_LUC_Inactive: CCTE's 384-well Estrogen Receptor Transactivation Assay without AIME metabolic competence (ERTA luciferase; metabolism negative), Deisenroth Lab (AID 2284038; active = hit-call score of the fitted dose curve at least 0.9, where 1 is the maximum;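 also: VM7Luc4E2 breast cells given medium preincubated 2 h with S9-free microspheres; hits raise estrogen receptor luciferase signal so potencies reflect agonists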)
How it was run: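 Metabolism-negative mode: AIME lids stamped in alginate-water, no hepatic S9. 2 h chemical incubation → medium onto VM7Luc4E2 ERTA, 24 h. Readout luciferase luminescence; gain-of-signal fit vs 17beta-estradiol. Conc. 0.002 - 200 uM.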

[7] = molecular target: Estrogen receptor (Homo sapiens) (UniProt P03372); test: CCTE_Deisenroth_AIME_384WELL_LUC_Shift: CCTE's 384-well Estrogen Receptor Transactivation Assay with AIME metabolic competence data shift (ERTA luciferase; difference in metabolism positive and negative), Deisenroth Lab (AID 2284041);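 also: shift is response with S9 minus without S9 so positive means metabolism raised ER signal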
How it was run: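 Test chemicals (0.002–200 uM, 10-point) were pre-incubated 2 h with alginate microspheres containing phenobarbital/beta-naphthoflavone-induced male Sprague Dawley rat liver S9 or water, then medium was transferred to VM7Luc4E2 cells for 24 h luciferase readout; shift = S9-positive minus S9-negative normalized response.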

[8] = CCTE_Shafer_MEA_dev_firing_rate_mean: CCTE's Neural Network Formation Assay for Mean Firing Rate, Shafer Lab (AID 2284031)
How it was run: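 Read-out: spike count/recording length, averaged over active electrodes, then AUC across days 5, 7, 9, 12. Rat cortical cultures on MEA; continuous 12-day exposure, media and treatment renewed DIV 5, 9; DMSO baseline.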

[9] = CCTE_Shafer_MEA_dev_per_burst_spike_percent: CCTE's Neural Network Formation Assay for Percent of Spikes in a Burst, Shafer Lab (AID 2284032)
How it was run: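 Value is trapezoidal AUC over recordings on days 5, 7, 9 and 12 of the well-mean fraction of spikes falling in single-electrode bursts; rat cortical cultures exposed continuously from plating, treatment renewed DIV 5 and 9, fitted downward against DMSO.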

[10] = CCTE_Shafer_MEA_dev_active_electrodes_number: CCTE's Neural Network Formation Assay for Number of Active Electrodes, Shafer Lab (AID 2284040; active = hit-call score of the fitted dose curve at least 0.9, where 1 is the maximum)
How it was run: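 Developing rat cortical networks on MEAs, exposed DIV 0–12. Value is the AUC of active-electrode counts (≥5 spikes/min) from days 5, 7, 9, 12, relative to DMSO.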

[11] = CCTE_Shafer_MEA_dev_burst_rate: CCTE's Neural Network Formation Assay for Burst Rate, Shafer Lab (AID 2284042)
How it was run: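 Primary rat cortical neurons on PEI-coated 48-well MEA plates (laminin added with cells at plating) (16 electrodes/well), exposed from plating to day 12, dosing renewed at DIV 5 and 9. Burst rate averaged over active electrodes, recorded DIV 5, 7, 9, 12, summarized as AUC; loss versus DMSO.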

[12] = CCTE_Shafer_MEA_dev_bursting_electrodes_number: CCTE's Neural Network Formation Assay for Number of Bursting Electrodes, Shafer Lab (AID 2284043; active = hit-call score of the fitted dose curve at least 0.9, where 1 is the maximum)
How it was run: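 Number of electrodes reaching ≥1 burst every 2 min was recorded at DIV 5, 7, 9 and 12 and collapsed as trapezoidal area under the curve. Cultures were rat cortical neurons on MEA plates, dosed continuously from plating with medium and treatment refreshed on DIV 5 and 9.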

[13] = CCTE_Shafer_MEA_dev_per_burst_interspike_interval: CCTE's Neural Network Formation Assay for Burst Interspike Interval, Shafer Lab (AID 2284044)
How it was run: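 Mean interspike interval within single-electrode bursts, averaged over bursting electrodes, from rat cortical cultures on MEA plates recorded on days 5, 7, 9 and 12. Continuous compound exposure from plating; trapezoidal AUC fitted downward relative to DMSO.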

[14] = CCTE_Shafer_MEA_dev_burst_duration_mean: CCTE's Neural Network Formation Assay for Mean Burst Duration, Shafer Lab (AID 2284045)
How it was run: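 Mean single-electrode burst duration (first to last spike), averaged over bursting electrodes per well, then integrated as area-under-curve across recordings at days 5, 7, 9 and 12. Rat cortical cultures on MEAs, compound present from plating, refreshed at feeds.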

[15] = CCTE_Shafer_MEA_dev_interburst_interval_mean: CCTE's Neural Network Formation Assay for Mean Interburst Interval, Shafer Lab (AID 2284046);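 also: well-mean interburst interval of bursting electrodes as AUC over four recording days; curve fitted for decrease in interburst interval relative to DMSO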
How it was run: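 Recordings on days 5, 7, 9 and 12 give well-mean interburst interval across actively bursting electrodes, summarized as area under the curve. Cultures: rat cortical neurons, continuous exposure from day 0, compound renewed at feeds; decrease analyzed versus DMSO.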

[16] = CCTE_Shafer_MEA_dev_inter_network_spike_interval_mean: CCTE's Neural Network Formation Assay for Mean Inter-network Spike Interval, Shafer Lab (AID 2284047)
How it was run: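 Primary rat cortical neurons on 16-electrode MEA wells, exposed from plating day 0 through DIV 12, compound renewed at DIV 5 and 9 media changes. Mean interval between network-spike peaks recorded DIV 5, 7, 9, 12; collapsed as trapezoidal AUC, fitted downward versus DMSO.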

[17] = CCTE_Shafer_MEA_dev_network_spike_number: CCTE's Neural Network Formation Assay for Number of Network Spikes, Shafer Lab (AID 2284048);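 also: synchronized bursts across electrodes counted on days 5 7 9 12 and integrated as AUC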
How it was run: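 Number of network spikes (coordinated firing across electrodes) recorded on days 5, 7, 9 and 12 and summarised as area under the curve. Rat cortical cultures on MEA, continuous compound exposure with full medium/treatment exchange at DIV 5 and 9.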

[18] = molecular target: Estrogen receptor (Homo sapiens) (UniProt P03372); test: CCTE_Deisenroth_AIME_96WELL_LUC_Active: CCTE's 96-well Estrogen Receptor Transactivation Assay with AIME metabolic competence (ERTA luciferase; metabolism positive), Deisenroth Lab (AID 2284023; active = hit-call score of the fitted dose curve at least 0.9, where 1 is the maximum)
How it was run: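 Metabolism-positive mode: induced rat hepatic S9 in alginate microspheres conditions test solutions (0.002 - 200 uM, 10 points) for 2 hours. VM7Luc4E2 ER luciferase reporter cells then exposed 24 h; positive-direction fit against 17beta-estradiol, n=4 typical.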

[19] = molecular target: Estrogen receptor (Homo sapiens) (UniProt P03372); test: CCTE_Deisenroth_AIME_96WELL_LUC_Inactive: CCTE's 96-well Estrogen Receptor Transactivation Assay without AIME metabolic competence (ERTA luciferase; metabolism negative), Deisenroth Lab (AID 2284025; active = hit-call score of the fitted dose curve at least 0.9, where 1 is the maximum)
How it was run: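 Metabolism-negative arm: chemicals (0.002–200 uM, 10 points) incubated 2 h with alginate-water microspheres, then medium moved onto VM7Luc4E2 cells for 24 h luciferase read-out. Positive direction vs 17beta-estradiol; n≥4 experiments.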

CCN(Cc1cccc(S(=O)(=O)O)c1)c1ccc(C(=C2C=CC(=[N+](CC)Cc3cccc(S(=O)(=O)O)c3)C=C2)c2ccccc2S(=O)(=O)[O-])cc1
outcome [1]: inactive
outcome [2]: inactive
AC50 [3]: 12.9 µM (active)

CN(C[C@@H](CC[N+]12CCC(C3CCCCC3)(CC1)CC2)c1ccc(Cl)c(Cl)c1)C(=O)c1cc(C(F)(F)F)cc(C(F)(F)F)c1
outcome [1]: inactive
AC50 [2]: 8 µM (active)
AC50 [3]: 8.29 µM (active)

CC1=CC(=O)/C(=C(/C)O)C(=O)O1
outcome [1]: inactive
outcome [2]: inactive
outcome [3]: inactive

Cc1c2ccccc2c(C)c2c1ccc1ccccc12
outcome [1]: inactive
AC50 [2]: 26.3 µM (active)
AC50 [3]: 36.9 µM (active)
AC50 [4]: 13.9 µM (active)
outcome [5]: inactive
outcome [6]: inactive
outcome [7]: inactive

O=C(O)c1ccccc1-n1cc(C(=O)O)c(=O)c2cc(Nc3c(F)cc(F)cc3Cl)c(Cl)cc21
outcome [1]: inactive
outcome [2]: inactive
outcome [3]: inactive

COc1cccc([C@H](O)C2CCN(CCc3ccc(F)cc3)CC2)c1OC
outcome [1]: inactive
AC50 [2]: 10.2 µM (active)
outcome [3]: inactive
outcome [4]: inactive
outcome [6]: inactive
outcome [7]: inactive

Cc1cc2c(cc1C(F)(F)F)N(C(=O)Nc1ccc(Oc3cccnc3C)nc1)CC2
outcome [1]: inactive
outcome [2]: inactive
outcome [3]: inactive

C[C@]12CC[C@@H]3c4ccc(O)cc4CC[C@H]3[C@@H]1CC[C@H]2O
outcome [1]: inactive
outcome [2]: inactive
outcome [3]: inactive

CC(C)(c1cc(Br)c(O)c(Br)c1)c1cc(Br)c(O)c(Br)c1
outcome [1]: inactive
outcome [2]: inactive
outcome [3]: inactive
outcome [8]: inactive
outcome [9]: inactive
outcome [10]: inactive
outcome [11]: inactive
outcome [12]: inactive
outcome [13]: inactive
outcome [14]: inactive
outcome [15]: inactive
outcome [16]: inactive
outcome [17]: inactive

NCc1cccc(C2CCN(C(=O)c3ccc(C#Cc4ccccc4F)o3)CC2)c1
outcome [1]: inactive
AC50 [2]: 34.9 µM (active)
AC50 [3]: 28.6 µM (active)

O=c1ccc2ccccc2o1
outcome [18]: inactive
outcome [19]: inactive

CC(=O)N1CCN(c2ccc(OC[C@H]3CO[C@](Cn4ccnc4)(c4ccc(Cl)cc4Cl)O3)cc2)CC1
outcome [1]: inactive
AC50 [2]: 33.1 µM (active)
outcome [3]: inactive

CCCCOC(=O)c1ccc(O)cc1
outcome [1]: inactive
outcome [2]: inactive
outcome [3]: inactive

CN(C)C(=O)C1(N2CCCCC2)CCN(CC[C@@]2(c3ccc(Cl)c(Cl)c3)CN(C(=O)c3ccccc3)CCO2)CC1
outcome [1]: inactive
AC50 [2]: 22.1 µM (active)
AC50 [3]: 19.5 µM (active)

O=C1O[C@H]([C@@H](O)CO)C(O)=C1O
outcome [1]: inactive
outcome [2]: inactive
outcome [3]: inactive
outcome [8]: inactive
outcome [9]: inactive
outcome [10]: inactive
outcome [11]: inactive
outcome [12]: inactive
outcome [13]: inactive
outcome [14]: inactive
outcome [15]: inactive
outcome [16]: inactive
outcome [17]: inactive

CC[C@@H]1C[C@H](N(Cc2cc(C(F)(F)F)cc(C(F)(F)F)c2)C(C)=O)c2cc(C(F)(F)F)ccc2N1C(=O)OC(C)C
outcome [1]: inactive
outcome [2]: inactive
AC50 [3]: 3.97 µM (active)

O=c1[nH]sc2ccccc12
AC50 [1]: 0.0302 µM (active)
AC50 [2]: 32.6 µM (active)
AC50 [3]: 20 µM (active)
outcome [4]: inactive
outcome [5]: inactive
outcome [6]: inactive
outcome [7]: inactive

CCN(CC)C(=O)c1cc(S(=O)(=O)Cc2ccccc2)c(N2CCC(c3ccccc3)CC2)cc1N(CC)CCN(C)C
outcome [1]: inactive
AC50 [2]: 11 µM (active)
AC50 [3]: 11.8 µM (active)
outcome [4]: inactive
outcome [5]: inactive
outcome [6]: inactive
outcome [7]: inactive

COc1cc(C(=O)NC2CCN(C)CC2)ccc1Nc1ncc2c(n1)N(C1CCCC1)CC(F)(F)C(=O)N2C
outcome [1]: inactive
AC50 [2]: 30.1 µM (active)
AC50 [3]: 18.6 µM (active)

CC(C)(C)c1cc(/C=C2\SC(N)=NC2=O)cc(C(C)(C)C)c1O
outcome [1]: inactive
outcome [2]: inactive
outcome [3]: inactive
outcome [4]: inactive
outcome [5]: inactive
outcome [6]: inactive
outcome [7]: inactive

Cc1cn([C@H]2C[C@H](N=[N+]=[N-])[C@@H](CO)O2)c(=O)[nH]c1=O
outcome [1]: inactive
outcome [2]: inactive
outcome [3]: inactive
outcome [4]: inactive
outcome [6]: inactive
outcome [7]: inactive

CCCCCCCCCCCCO
outcome [1]: inactive
AC50 [2]: 28.8 µM (active)
AC50 [3]: 27.6 µM (active)

OC12N=C(c3ccccc3)SC1Cc1cc(Cl)ccc12 (stereo unspecified)
outcome [1]: inactive
AC50 [2]: 31.3 µM (active)
AC50 [3]: 31.8 µM (active)
outcome [4]: inactive
outcome [6]: inactive
AC50 [7]: 3.82 µM (active)

NC(=O)c1nc(-c2cccc(-c3cc(F)ccc3OCC(F)(F)C(F)(F)F)c2)n[nH]1
outcome [1]: inactive
AC50 [2]: 8.29 µM (active)
AC50 [3]: 6.63 µM (active)
